Measurements: the supplement of paper PMC11219838
A number with no mark means an inactive call.

What was measured:
Details in all cases: 60 µM; 5 days; temperature: 20 °C
[1] = test system: Meloidogyne hapla J2; experiment: proportion of mobile M. hapla J2 relative to DMSO control (fraction of DMSO control); higher = more viable, less nematicidal, active = 0.7 or less
Summary of the method: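 About 25 M. hapla J2 were placed in each well of a 96-well plate in distilled water, and compound was pinned in to a final 60 µM with 0.6% v/v DMSO. The sealed plates were shaken at 200 rpm at 20 °C for 5 days, after which 2 µL of 1 M NaOH went into each well. Mobility was then scored under the microscope and divided by the mean value from DMSO-only wells on the same plate. Each plate held eight such DMSO wells, and two biological replicates were averaged.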

[2] = test system: Caenorhabditis elegans dauer (daf-2(e1370)); experiment: proportion of mobile C. elegans dauer larvae relative to DMSO control (fraction of DMSO control); higher = more viable, less nematicidal, active = 0.63 or less; extreme values may be limits of the assay
Summary of the method: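 Compound was added by pinning to 60 µM final, giving 0.6% v/v DMSO, in 96-well plates containing about 20 C. elegans dauers per well in liquid NGM. These dauers came from synchronized larvae held on MYOB plates with E. coli OP50 for 48 h at 25 °C. Plates were sealed and shaken at 200 rpm at 20 °C for 5 days. Under a dissection microscope, the proportion of mobile worms was scored relative to DMSO wells, and two biological replicates were averaged.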

[3] = test system: Ditylenchus dipsaci; experiment: proportion of mobile D. dipsaci (mixed stage) relative to DMSO control (fraction of DMSO control); higher = more viable, less nematicidal, active = 0.86 or less; extreme values may be limits of the assay
Summary of the method: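 Ditylenchus dipsaci nematodes were cultured on pea plants in Gamborg B-5 agar, then extracted into water through a filter funnel, and roughly 20 worms in distilled water were placed in each well of a 96-well plate. Compound was pinned in to a final concentration of 60 µM (0.6% v/v DMSO), and the sealed plates were shaken at 200 rpm for 5 days at 20 °C. Mobile worms were counted under the microscope after 2 µL of 1 M NaOH was added. Mobility is given relative to DMSO controls as the mean of two biological replicates.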

| Structure (SMILES) | proportion of mobile M. hapla J2 [1] | proportion of mobile C. elegans dauer larvae [2] | proportion of mobile D. dipsaci [3] |
| --- | --- | --- | --- |
| COC(=O)c1ccc(CSc2nnc(-c3cccnc3)o2)cc1 | 1.03 | 1 | 1 |
| Cc1cccc(-c2noc(COc3ccc(C)cc3C)n2)c1 | 1.09 | 1 | 1 |
| COc1ccccc1-c1nc(-c2ccccc2Cl)no1 | 0.899 | 1 | 1 |
| C=CCOc1cccc(-c2nc(-c3cccnc3)no2)c1 | 1.03 | 1 | 1 |
| Cc1cc(OCc2nc(-c3ccccc3)no2)cc(C)c1Cl | 1.05 | 1 | 1 |
| Cc1ccc(OC(C)c2nc(-c3ccc4c(c3)OCO4)no2)cc1C (stereo unspecified) | 0.943 | 1 | 1 |
| O=C(CSc1nnc(-c2ccccc2)o1)c1ccc(Br)cc1 | 0.966 | 1 | 1 |
| COc1ccccc1-c1nc(-c2ccc(Cl)cc2)no1 | 0.934 | 1 | 1 |
| Cc1ccccc1-c1nc(-c2ccc(Cl)cc2)no1 | 0.841 | 1 | 1 |
| Clc1ccc(-c2nnc(SCc3ccccc3)o2)cc1 | 0.827 | 1 | 1 |
| CCOc1cc(-c2nc(-c3cccnc3)no2)cc(OCC)c1OCC | 1.05 | 1 | 1 |
| Clc1ccc(-c2noc(-c3ccccc3Br)n2)cc1 | 0.995 | 1 | 1 |
| Clc1cccc(-c2nc(-c3ccc4c(c3)OCO4)no2)c1 | 0.943 | 1 | 1 |
| Brc1ccccc1-c1nc(-c2ccc3c(c2)OCO3)no1 | 1.04 | 1 | 1 |
| COc1ccc(-c2noc(COc3ccc(Cl)cc3)n2)cc1 | 1.04 | 1 | 1 |
| COc1cccc(-c2noc(COc3cc(C)cc(C)c3)n2)c1 | 1.02 | 1 | 1 |
| COc1ccccc1-c1nnc(SCc2ccccc2C)o1 | 0.929 | 1 | 1 |
| COc1ccc(C(=O)CSc2nnc(-c3cccc4ccccc34)o2)cc1 | 0.929 | 1 | 1 |
| COc1ccc(-c2nnc(SCC(=O)N(C)c3ccccc3)o2)cc1 | 1.05 | 1 | 1 |
| Cc1cccc(-c2noc(-c3ccc(C)cc3Cl)n2)c1 | 0.964 | 1 | 1 |
| COc1ccc(-c2nc(-c3ccc(C(F)(F)F)cc3)no2)cc1 | 0.966 | 1 | 1 |
| Clc1ccc(OCc2nc(-c3cccs3)no2)cc1 | 0.923 | 1 | 1 |
| CCOc1ccccc1-c1nc(-c2ccc(Cl)cc2)no1 | 0.856 | 1 | 1 |
| O=C(CSc1nnc(-c2cc3ccccc3o2)o1)NC1CC1 | 0.928 | 1 | 1 |
| COc1nc(C)ccc1-c1noc(-c2ccc(C)cc2)n1 | 0.926 | 1 | 1 |

| Structure (SMILES) | proportion of mobile M. hapla J2 [1] | proportion of mobile C. elegans dauer larvae [2] | proportion of mobile D. dipsaci [3] |
| --- | --- | --- | --- |
| O=C(Nc1ccccc1-c1nc(-c2ccncc2)no1)c1ccc(Cl)cc1 | 0.909 | 1 | 1 |
| Brc1ccc(OCc2nc(-c3cccs3)no2)cc1 | 0.963 | 1 | 1 |
| O=C(CSc1nnc(-c2cccnc2)o1)c1ccc(Br)cc1 | 1.04 | 1 | 1 |
| COc1nc2ccc(C)cc2cc1-c1noc(-c2ccncc2)n1 | 0.849 | 1 | 1 |
| COc1ccccc1NC(=O)c1ccccc1-c1nc(-c2ccc(Cl)cc2)no1 | 0.78 | 1 | 1 |
| COC(=O)c1ccc(NC(=O)CSc2nnc(-c3ccc(Cl)cc3Cl)o2)cc1 | 0.929 | 1 | 1 |
| O=C(CSc1nnc(-c2cccc(Cl)c2)o1)Nc1ccccc1 | 0.813 | 1 | 1 |
| COc1ccc(-c2nnc(SCC(=O)Nc3ccc(Cl)cc3Cl)o2)cc1 | 0.976 | 1 | 1 |
| COc1cccc(-c2noc(COc3cccc(C)c3C)n2)c1 | 1.04 | 1 | 1 |
| O=C(NC1CCCCC1)c1ccccc1-c1nc(-c2ccc(F)cc2)no1 | 0.863 | 1 | 1 |
| Brc1ccc(-c2nnc(SCc3ccccc3)o2)cc1 | 1.04 | 1 | 1 |
| Cc1cc(NC(=O)CSc2nnc(-c3ccccc3Cl)o2)no1 | 0.915 | 1 | 1 |
| Ic1ccc(OCc2nc(-c3ccncc3)no2)cc1 | 1.01 | 1 | 1 |
| COc1cccc(NC(=O)CSc2nnc(-c3ccc(C)cc3)o2)c1 | 1.04 | 1 | 1 |
| CCCOc1ccc(-c2ccc(-c3nc(-c4ccccn4)no3)cc2)cc1 | 0.969 | 1 | 1 |
| Cc1ccc(-c2nc(-c3cccc(C)c3)no2)cc1 | 0.87 | 1 | 1 |
| O=C(CSc1nnc(-c2ccncc2)o1)Nc1ccccc1Cl | 0.724 | 1 | 1 |
| O=C(CSc1nnc(-c2ccc(Cl)cc2)o1)Nc1ccc(F)cc1 | 0.912 | 1 | 1 |
| Clc1ccc(-c2nc(-c3ccccc3Br)no2)cc1 | 0.984 | 1 | 1 |
| COc1cccc(-c2noc(-c3cc(C)ccc3C)n2)c1 | 0.995 | 1 | 1 |
| Clc1ccc(OCc2nc(-c3ccccc3)no2)c(Cl)c1 | 0.796 | 1 | 1 |
| Cc1ccccc1OCc1nc(-c2cccc(NC(=O)c3ccco3)c2)no1 | 1.03 | 1 | 1 |
| Fc1cccc(Cl)c1CSc1nnc(-c2ccccc2)o1 | 1 | 0.977 | 1 |
| COc1ccc(-c2nnc(SCc3c(Cl)cccc3Cl)o2)cc1 | 1 | 1 | 1 |
| Cc1ccc(-c2noc(-c3ccc(C)cc3Cl)n2)cc1 | 0.893 | 1 | 1 |

| Structure (SMILES) | proportion of mobile M. hapla J2 [1] | proportion of mobile C. elegans dauer larvae [2] | proportion of mobile D. dipsaci [3] |
| --- | --- | --- | --- |
| Cc1ccc(OCc2nc(-c3cccnc3)no2)cc1C | 1.02 | 1 | 1 |
| O=C(Nc1ccccc1-c1nc(-c2cccnc2)no1)c1cc2ccccc2o1 | 0.919 | 1 | 0.9 |
| CC1CC(C)CN(C(=O)CSc2nnc(-c3cccc(Cl)c3)o2)C1 (stereo unspecified) | 1.04 | 1 | 1 |
| Clc1ccc(-c2noc(-c3ccccc3Cl)n2)cc1 | 0.927 | 1 | 1 |
| Cc1cc(OCc2nc(-c3cccnc3)no2)cc(C)c1Br | 1.05 | 1 | 1 |
| Cc1ccc(-c2noc(COc3cccc(C)c3)n2)cc1 | 0.972 | 1 | 1 |
| CC(Oc1ccccc1)c1nc(-c2cccnc2)no1 (stereo unspecified) | 1.06 | 1 | 1 |
| CC(C)c1ccc(NC(=O)CSc2nnc(-c3ccc(Br)cc3)o2)cc1 | 1.03 | 1 | 1 |
| O=C(NCCc1ccccc1)c1ccccc1-c1nc(-c2ccccc2Cl)no1 | 0.669 (active) | 1 | 1 |
| COc1cccc(-c2noc(-c3ccc(Cl)cc3)n2)c1 | 0.983 | 0.562 (active) | 1 |
| Cc1ccc(-c2noc(-c3ccco3)n2)s1 | 1.11 | 0.812 | 1 |
| Brc1cccc(-c2nnc(SCc3ccccc3)o2)c1 | 0.968 | 1 | 1 |
| Cc1ccc(OCc2nc(-c3ccccc3)no2)c(Br)c1 | 1.01 | 1 | 1 |
| N#Cc1ccccc1CSc1nnc(-c2ccccc2)o1 | 0.841 | 1 | 1 |
| Clc1ccc(CSc2nnc(-c3ccc(Cl)cc3)o2)cc1 | 0.914 | – | 1 |
| COc1cccc(-c2noc(-c3c(F)cccc3F)n2)c1 | 0.953 | – | 1 |
| Clc1ccc(OCc2nc(-c3ccccc3)no2)c(Br)c1 | 1.02 | – | 1 |
| Fc1ccc(-c2noc(COc3ccccc3)n2)cc1 | 1.07 | – | 1 |
| COc1nc(-c2ccc(C)cc2)ccc1-c1noc(-c2cccc(C)c2)n1 | 0.949 | – | 1 |
| Cc1cc(Cl)ccc1NC(=O)CSc1nnc(-c2ccncc2)o1 | 0.974 | 1 | 1 |
| COc1ccc(Cl)cc1NC(=O)CSc1nnc(-c2ccc(Br)cc2)o1 | 1.03 | – | 1 |
| COC(=O)CSc1nnc(-c2ccc(C(C)(C)C)cc2)o1 | 0.976 | 1 | 1 |
| COc1ccc(NC(=O)CSc2nnc(-c3ccc(Br)cc3)o2)cc1 | 1.02 | – | 1 |
| Cc1ccc(-c2noc(CSc3nc(C)cc(C)n3)n2)cc1 | 0.974 | – | 1 |
| O=C(Nc1ccc(-c2noc(-c3ccc(Cl)cc3)n2)cc1)c1ccco1 | 1.04 | – | 1 |
